Source: PubChem (Broad Institute)
The list is a sample of the results.
aSyn UTR act: Activators via SNCA 5'UTR binding, MLPCN | alpha-synuclein 5'UTR reporter, activators screen | activity score, % (tested at 7.5 µM), hits read low | hit rate 7.1% among 300,000; in the data active means activity score below about -60%
An asterisk follows results filed as active.

SMILES	aSyn UTR act
COc1cccc(CNc2ccc3c(c2)ncn3C(C)C)c1OC	-87*
CCC1CCc2c(sc(NC(=O)c3cnccn3)c2C(N)=O)C1 (configuration not stated)	-86*
O=c1cc(CNc2cc(C(F)(F)F)cc(C(F)(F)F)c2)nc2sccn12	65
CCOC(=O)c1c(C)oc2c1C(=O)c1ccccc1C2=O	-134*
O=C(c1ccccc1Oc1nnnn1-c1ccccc1)N1CCOCC1	-77*
Cc1cc(O)c(NC(=O)c2cc([N+](=O)[O-])ccc2Cl)cc1C	-106*
Cc1ccc(NC(=O)c2ccc(OC(=O)C(C)Oc3ccc(Cl)cc3C)cc2)cc1 (configuration not stated)	-128*
Cc1cnc(NC(=O)C2CCC(C(C)(C)C)CC2)s1 (configuration not stated)	-64*
CCCc1ccc2oc(C(=O)N3CCC(COC)C3)c(C)c2c1 (configuration not stated)	-113*
O=[N+]([O-])c1cccc(N/N=C/c2cc([N+](=O)[O-])ccc2O)c1	-70*
Fc1ccc(NCc2cn3ccccc3n2)cc1	-174*
Cc1ccccc1OCC(=O)Nc1sc2c(c1C#N)CCC2	-68*
COc1ccc(/C=N/Nc2cc(C)nc3ccccc23)cc1	-85*
COCCN=c1scc(-c2cccs2)n1/N=C/c1ccc(O)c(O)c1O	67
Oc1cccc(Nc2c3ccccc3nc3ccccc23)c1	-81*
Cc1ccc2cc(C#N)c(SCC(=O)N3CCCC3)nc2c1	-81*
Cc1ccc(NC(=O)CSc2ncccc2C(=O)Oc2cccc([N+](=O)[O-])c2)cc1Cl	-157*
CC1CCN(c2nc3ccc(C(=O)N4CCN(Cc5ccccc5)CC4)cc3s2)CC1	-137*
Clc1cccc(Cl)c1COn1nnc2ccccc21	-149*
O=C1c2c(Br)c(Br)c(Br)c(Br)c2C(=O)N1c1ccccn1	-112*
Cc1cccc2sc(N(CCN(C)C)C(=O)c3cc(Cl)sc3Cl)nc12	-85*
CCC(=O)Nc1cccc(C(=O)OCC(=O)c2ccccc2Cl)c1	-171*
CCOC(=O)c1sc(NC(=O)c2sccc2C)cc1C	-82*
N#Cc1ccc(-c2csc(NC(=O)C3CC3)n2)cc1	-64*
Cc1cc(OCCN2CCOCC2)ccc1Cl	-76*
SMILES	aSyn UTR act
CCSc1nc(-c2ccccc2)nc(C(Cl)Cl)n1	123
O=C(c1ccc(-c2nc3ccccc3s2)s1)N1CCOCC1	100
Fc1ccc(OCc2cc(-c3ccccc3)no2)cc1	-149*
COc1cc(C(=O)Nc2ccc(C)cc2)c2ccccc2n1	82
O=C(Cc1ccc(S(=O)(=O)N2CCOCC2)s1)Nc1ccc(N2CCOCC2)cc1	-99*
COc1cc(/C=N/Nc2nncc3ccccc23)cc(OC)c1OC	-108*
CCOc1ccc2nc(NC(=O)CSC3=NCCS3)sc2c1	-77*
CSc1nc(N)c(C(=O)Nc2ccc([N+](=O)[O-])cc2)s1	-66*
Fc1ccccc1CSc1nnnn1-c1ccc2c(c1)OCO2	-65*
O=C(NC(=S)N1CCCCC1)c1csc([N+](=O)[O-])c1	-87*
CCc1c(C)nc2cc(-c3ccc(OC)cc3)[nH]n2c1=O	-156*
CN(C)c1ccc(/C=C/c2cc[n+]([O-])cc2)cc1	-114*
CCC(C)C(=O)N1CCc2cc(-c3csc(N)n3)ccc21 (configuration not stated)	-172*
Cc1ccc(-c2csc(NC(=O)c3ccccc3F)c2C(=O)O)cc1	-102*
N#Cc1c(N)n(C2CCCCC2)c2nc3ccccc3nc12	62
N/C(=N\OC(=O)/C=C/c1ccccc1)c1cccnc1	-159*
O=c1c2ccc(Cl)cc2nc(-c2cccc(C(F)(F)F)c2)n1O	78
COc1cc([C@@H]2c3cc4c(cc3[C@@H](NC3CCN(Cc5ccccc5)CC3)[C@H]3COC(=O)[C@H]23)OCO4)cc(OC)c1O	103
Nc1nonc1-n1nnc(C(=O)N/N=C/c2ccc(OCc3ccccc3)cc2)c1COc1ccc(F)cc1	-96*
COc1ccccc1C(=O)Nc1cc(C)on1	-114*
O=C(COc1ccc2ccccc2c1Br)Nc1ncn[nH]1	-68*
COc1ccc(-c2csc(-c3cccnc3)n2)cc1C	-243*
CCN(CC)C(=O)Oc1ccc2c(c1)O/C(=C\c1ccco1)C2=O	-116*
c1ccc2c(c1)Cc1cc3ccccc3nc1-2	-102*
Cc1cc(=O)n2cc(-c3ccccc3)nc2[nH]1	-70*
SMILES	aSyn UTR act
COc1cc(N/N=C(\C)c2ccc(N)cc2)nc(-c2ccccc2)n1	-62*
Cc1ccc(-n2ncc3c(SCc4ccccc4)ncnc32)cc1	-180*
Cc1ccc(NCc2ccccc2O)cc1C	-116*
CC(C)S(=O)(=O)c1csc(C(=O)Nc2ccc(F)cc2)c1N	-100*
Cc1ccc(NC(=O)C(C)N=C2NS(=O)(=O)c3ccccc32)cc1F (configuration not stated)	-96*
CC1CCC(NC(=O)C(=O)Nc2ccc3c(c2)OCO3)CC1 (configuration not stated)	-114*
Cc1csc(NC(=O)c2ccc[nH]c2=O)n1	-85*
COc1ccc(C2=NN(CN3C(=O)C(=O)c4ccccc43)C(c3ccc(C)cc3)C2)cc1 (configuration not stated)	-116*
CCn1c(C)cc(O)c(C(=O)Nc2cccc(Cl)c2)c1=O	-96*
CCCC1CC(=O)OC1(C)C(=O)CSc1n[nH]c(-c2ccccc2)n1 (configuration not stated)	-66*
Cc1ccc(NC(=O)c2ccc(Br)o2)cc1S(=O)(=O)N(C)C	-125*
O=C(Nc1ccccc1)Nc1ccc(Nc2ccccc2)cc1	-111*
O=[N+]([O-])c1cccc(-c2nc3ccc([N+](=O)[O-])cc3[nH]2)c1	-142*
CC1CCCN(CCS(=O)(=O)c2ccccc2)C1 (configuration not stated)	-151*
CCc1ccc(-c2ccc(SCC(=O)NCC3CCCO3)nn2)cc1 (configuration not stated)	-94*
Fc1ccc2nc(Nc3nc4cc5c(cc4s3)OCO5)sc2c1	-232*
Cc1nc(-c2ccc(Cl)cc2)sc1C(=O)O	-101*
Cc1csc(NC(=O)c2ccc(S(C)(=O)=O)cc2)n1	-91*
COc1ccc(C(=O)/C=C/c2cccs2)c(OC(=O)c2cccc([N+](=O)[O-])c2)c1	-366*
Cc1ccc(-c2nc(N/N=C/c3ccccc3[N+](=O)[O-])c3ccccc3n2)cc1	-267*
C/C(=N\NC(=O)c1ccccc1F)c1cccc(NC(=O)c2ccc(C)cc2)c1	-74*
Cc1nn(C(=O)c2cccs2)c(N)c1-c1ccccc1	-125*
Oc1ccc(CNc2ccccc2F)c2cccnc12	87
CCCNC(=O)C(=O)Nc1ccc2c(c1)N(S(=O)(=O)c1cccs1)CCC2	-79*
O=C(Nc1ccc(N2CCOCC2)c(Cl)c1)c1ccc2c(c1)OCCO2	-93*
SMILES	aSyn UTR act
CC1c2cc3c(cc2CCN1C(=O)c1cccc(Cl)c1)OCCCO3 (configuration not stated)	-65*
Cc1cccn2cc(-c3ccc(F)cc3)nc12	-88*
O=C(N/N=C/c1ccncc1)c1ccccn1	-90*
Cc1nc(-c2ccc(NC(=O)c3ccccc3C)cc2)cs1	-123*
COc1ccc(-c2nc(C#N)c(NCCc3ccccc3)o2)cc1	-146*
CCOc1ccc(C2C=C(c3ccccc3)Nc3nnnn32)cc1 (configuration not stated)	-152*
Cc1noc(C)c1C(=O)OCC(=O)c1cc(C)n(Cc2ccccc2Cl)c1C	-98*
CCOc1cccc2c1OC(c1cc(OC)c(OC)c(OC)c1)N1N=C(c3ccc(C)o3)CC21 (configuration not stated)	-219*
CCCCOc1ccccc1NC(=O)Cn1c(-c2nonc2N)nc2ccccc21	124
CC(C)n1cc(CN2CCCC(C(=O)Nc3cccc(-c4cc5ccccc5[nH]4)c3)C2)cn1 (configuration not stated)	58
COc1ccc(/C=C2/SC(=S)N(CC(=O)O)C2=O)cc1OCc1ccc(Cl)cc1	-132*
COc1ccc(/C=N/NC(=O)c2ccc[nH]2)cc1	-147*
